Hits are enriched below; roughly 3.1% of the tested compounds scored in any of these assays.
PMP22 txn: modulates PMP22 transcription in S16 Schwann cells. S16 Pmp22-F2sN Schwann cells, FLuc/NLuc coincidence luminescence, 24 h. Potency, µM (series often up to 57.5 µM), for inactives: at the highest dose activity change, negative = inhibition, most hits filed as inhibitors. actives 2% (n = 43,000). AID 1508649; active = clear falling dose curves in both reporters; inconclusive = both reporters move, but less clearly or upward; inactive = either reporter flat; the % is the NLuc reporter signal
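Reporter cells (S16 Pmp22-F2sN, 500–1,000 per well) exposed to compounds for 24 h, 37C, 5% CO2; lysis with FLuc read after 10 min, then Stop&Glo and NLuc read after 10 min.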
S16 viability: toxic to S16 Pmp22-F2sN Schwann cells; S16 Pmp22-F2sN Schwann cells (luciferase reporters placed in the Pmp22 gene) viability, CellTiter-Glo, 24 h; actives 0.48% (n = 43,000); Potency, µM (highest dose often 57.5 µM), for inactives: top-dose activity change, negative = cytotoxicity, actives largely listed as cytotoxic; also: nearly all actives have a fitted effect of over 65% in size
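Seed 500-1,000 S16 Pmp22-F2sN cells per well in phenol-red-free DMEM with 10% heat-inactivated FBS; pin-add 23 nL compound; incubate 24 h at 37C; add CellTiter-Glo, wait 15 min protected from light; read luminescence.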
p53null 32C tox: kills p53 null cells at the permissive temperature; H1299-neo p53 null cells, ATP luminescence, 24 h, 32C; Potency, µM (titrated, usually from 46.1 µM), for the others: at the highest dose activity change, negative = cytotoxicity, usual class: cytotoxic; actives 0.62% (n = 55,000); AID 903;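 also: 0% = DMSO only and -100% = full killing by 100 µM tamoxifen; nearly all actives have a fitted effect of over 55% in size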
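Cytotoxicity: H1299-neo (no p53), 32C, 24 h treatment. Concentrations up to 46 uM. Readout cellular ATP, luminescence. Normalization to DMSO basal and tamoxifen 100 uM maximal kill.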
mTORC1 inh: reduces mTORC1 signaling in Tsc2 and p53 null MEF cells; Tsc2-/- p53-/- MEF, phospho-rpS6 immunofluorescence/PI, 24 h; Potency, µM (highest dose often 38.3 µM), for the others: top-dose activity change, negative = inhibition, actives largely listed as inhibitors; actives 0.78% (n = 44,000); AID 493208;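 also: plate controls were DMSO for no effect and rapamycin for full effect; nearly all actives have a fitted effect of over 50% in size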
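Compounds act on Tsc2-/-, p53-/- fibroblasts carrying an empty vector for 24 h before fixation and dual staining for phospho-S6 and DNA (propidium iodide). Values are percentages of cells above a rapamycin-defined pS6/PI threshold.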
p53null 39C tox: kills p53 null cells at the nonpermissive temperature | Potency, µM (highest dose often 46.1 µM), inactives show top-dose activity, negative = cell killing, most hits filed as cytotoxic | actives 0.97% (n = 55,000) | H1299 p53-null (neo) cells, 39C, ATPlite viability, 24 h;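 also: 0% = DMSO only and -100% = full killing by 100 µM tamoxifen; nearly all actives have a fitted effect of over 50% in size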
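H1299 lung cancer cells, p53-null (H1299-neo) or expressing p53 A138V (H1299-p53A138V), were plated overnight at 37C, then exposed to compounds at up to 46 uM for 24 hr at 39C. Viability was read by ATP-based luminescence.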
SKOV3 invasion: inhibitors of ovarian cancer cell adhesion and invasion in omental model | SKOV3ip1-GFP adhesion/invasion on 3D omental model, fluorescence | Potency, µM (series often up to 45.8 µM), for the others: top-dose activity change, negative = inhibition, actives largely listed as inhibitors | actives 0.1% (n = 46,000);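 also: plate controls were DMSO wells for no effect and tomatine positive control wells for full effect; nearly all actives have a fitted effect of over 65% in size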
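A 3D layer of primary human omental fibroblasts, mesothelial cells, fibronectin and collagen I, grown 48 hr, received SKOV3ip1-GFP cells in serum-free medium plus compounds at 0.36-46 umol/L. After 2 hr RT and 16 hr 37 C, fixed adherent GFP cells were counted; normalized to DMSO and tomatine.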
* = called active by the depositor; i = inactive; ? = inconclusive; . = no result given; [ ] = dose if it differs, or a comment. Unless noted, calls follow the shape of the dose curve; as a rule, active = well fitted curve in the direction sought with a large enough effect; inconclusive = small, poorly fitted or top-dose-only effect, or another doubt; inactive = no such curve, though single readings can be large; an effect the other way counts as inactive or inconclusive. Unless noted, % is scaled to controls: 0 for no effect and ±100 for the full control effect; potency is read from the fitted curve at half-maximal effect.

SMILES | PMP22 txn | S16 viability | p53null 32C tox | mTORC1 inh | p53null 39C tox | SKOV3 invasion
COc1cccc(-c2nnc(-c3ccc(C)o3)o2)c1 | . | . | 13µM* | . | 13µM* | .
COc1ccc(-n2cc(-c3ccc4c(c3)OCO4)n(CC(=O)Nc3cc(Cl)ccc3C)c2=O)cc1 | ? | ? | 16µM* | -13% | 10µM* | -4%
CN1CCN(C(CNC(=O)C(=O)Nc2cccc(Cl)c2)c2ccc3c(c2)OCO3)CC1 (stereo unspecified) | ? | ? | 12% | 16µM* | 32% | ?
N#Cc1cc(NC(=O)Nc2nnc(-c3ccncc3)s2)ccc1-c1cn[nH]c1 | . | . | . | . | . | -5%
CC(=O)Nc1ccc(S(=O)(=O)Nc2cccc(-c3ccc(N4CCCCCC4)nn3)c2)cc1 | . | . | ? | -1% | ? | i
COc1ccccc1Nc1c2c(nc3ccc(NC(=O)c4ccc(OC)c(OC)c4)cc13)CCCC2 | ? | ? | ? | ? | 22µM* | ?
Nc1nccc(-c2ccc3noc(-c4ccc(Cl)cc4)c3c2)n1 | . | . | . | . | . | -13%
COc1ccccc1NC(=O)c1cnc(SCC(=O)N2CCOCC2)n(C)c1=O | 11µM* | 18% | -9% | -8% | -3% | -14%
C[C@@H]1[C@H](O)[C@@H](C)C=CC=CC=CC=CC=CC=CC=C[C@H](O[C@@H]2O[C@H](C)[C@H](O)[C@H](N)[C@@H]2O)C[C@@H]2O[C@](O)(C[C@@H](O)C[C@@H](O)[C@H](O)CC[C@@H](O)C[C@@H](O)CC(=O)O[C@H]1C)C[C@H](O)[C@@H]2C(=O)O | . | . | . | . | . | 1%
COc1ccc(C)cc1S(=O)(=O)NCC(c1cccs1)S(=O)(=O)c1ccc(C)cc1 (stereo unspecified) | ? | 25µM* | 17% | -7% | 10% | -3%
CCCSc1oc(-c2cccs2)nc1S(=O)(=O)c1ccc(C)cc1 | -11% | 3% | 19% | 0% | 18% | 0%
O=C(Nc1ccc2oc(-c3cc(Br)ccc3Cl)nc2c1)c1ccc2ccccc2c1 | ? | 22µM* | -9% | -14% | ? | -26%
COc1ccc(OC)c(C(=O)CC2(O)C(=O)N(Cc3ccccc3C)c3ccccc32)c1 (stereo unspecified) | -25% | ? | 14% | ? | ? | 1%
COC(c1ccccc1)(c1ccccc1)[C@H](Oc1nc(C)cc(C)n1)C(=O)O | . | . | . | . | . | 5%
C=CC1=C(C(=O)O)N2C(=O)[C@@H](NC(=O)C(=NO)c3csc(N)n3)[C@H]2SC1 | . | . | . | . | . | 14%
CC(C)(O)CCc1ccc(OCc2cc(-c3cccc(OC(F)F)c3)c3ncccc3c2)cc1 | . | . | . | . | . | 8%
CCOc1ccc(NC(=O)CSc2oc(-c3ccc(C)cc3)nc2S(=O)(=O)c2ccc(C)cc2)cc1 | ? | 22µM* | 13µM* | 0% | 13µM* | -1%
Cc1ccc(C(=O)c2cc(O)c(O)c([N+](=O)[O-])c2)cc1 | . | . | . | . | . | 26%
Cc1ccc(S(=O)(=O)C(CNS(=O)(=O)c2cc(F)ccc2F)c2cccs2)cc1 (stereo unspecified) | ? | 20µM* | 5% | 0% | ? | -5%
NC(=O)N1CCC(CC(=O)N2CCC([C@H]3c4ncc(Br)cc4CCc4cc(Cl)cc(Br)c43)CC2)CC1 | . | . | . | . | . | 16%
Fc1ccc(N2CCN(c3ncnc4c3nc3n4CCCC3)CC2)cc1 | 4.5µM* | ? | ? | -1% | -20% | 6%
Cc1cc(-c2ccc(C)c(S(=O)(=O)Nc3ccccc3C(F)(F)F)c2)on1 | -85% | -3% | ? | -8% | 11µM* | i
Cc1ccc(C)c(N2CCN(C(=O)c3ccc(Nc4nc5ccccc5n5nnnc45)cc3)CC2)c1 | -37% | -28% | -5% | ? | -7% | 13%
COc1cc2c(NC3CCN(C(C)C)CC3)nc(C3CCCCC3)nc2cc1OCCCN1CCCC1 | . | . | . | . | . | 12µM*
CCN1CCN(c2cc(C)c3cc(NC(=O)/C=C/c4cccc(Cl)c4)ccc3n2)CC1 | ? | ? | ? | ? | 16µM* | ?
SMILES | PMP22 txn | S16 viability | p53null 32C tox | mTORC1 inh | p53null 39C tox | SKOV3 invasion
N#Cc1c(C2CCNCC2)cc(-c2c(O)cccc2OCC2CC2)nc1N | . | . | . | . | . | 15%
CCCN(CCC)CCCNC(=O)c1cc2c(-c3ccc(Cl)cc3)nn(C)c2s1 | ? | ? | 3% | 13µM* | 16µM* | ?
CCCCCNC(=O)N1CCC(CN(Cc2ccc(Cl)cc2)Cc2ccc([N+](=O)[O-])s2)C1 (stereo unspecified) | . | . | . | . | . | 12%
C=C1[C@H](n2cnc3c(=O)[nH]c(N)nc32)C[C@H](O)[C@H]1CO | . | . | . | . | . | -9%
CCNC(=O)c1cc2c(-c3cc(OCCN4CCCC4)c(Cl)cc3Cl)nc(N)nc2s1 | . | . | . | . | . | 19%
CC(=O)c1ccc(N2CCN(S(=O)(=O)c3ccc4c(c3)CC(C)N4C(=O)C3CCC3)CC2)cc1 (stereo unspecified) | 13µM* | ? | -6% | -7% | -11% | i
CCc1ccc(-c2[nH]nc3nc(-c4cc(OC)ccc4OC)cc(C(=O)O)c23)cc1 | 9% | -1% | 10µM* | ? | 4µM* | -16%
O=C(Nc1nnc2n1CCS2)c1cc(C(F)(F)F)cc(C(F)(F)F)c1 | 8.9µM* | ? | 7% | 0% | 16% | 6%
Cc1ccc(Cn2c(=O)n(Cc3ccccc3)c(=O)c3c(C)c(C)sc32)cc1 | -6% | -8% | 1% | 3% | 18% | i
O=C(c1ccc(C(=O)N2CCC(N3CCCC3)CC2)c(Nc2ccccc2)c1)N1CCC(N2CCCC2)CC1 | . | . | . | . | . | -1%
O=C(Nc1ccc2c(c1)CCC2)C1CCCO1 (stereo unspecified) | . | . | -10% | . | -18% | .
c1ccc2c(-c3cnn4cc(-c5ccc(N6CCNCC6)cc5)cnc34)ccnc2c1 | . | . | . | . | . | 23µM*
CCn1nnc2c(N3CCOCC3)nc(-c3ccc(NC(=O)Nc4ccc(C(=O)N5CCN(C)CC5)cc4)cc3)nc21 | . | . | . | . | . | -16%
CCS(=O)(=O)c1ncc(Cl)c(C(=O)N2CCN(c3cccc(Cl)c3)CC2)n1 | ? | 4.5µM* | ? | 2.6µM* | 3.2µM* | i

Screening data deposited in PubChem by National Center for Advancing Translational Sciences (NCATS).
